Results taken from the supplement of paper PMC3334620.
Over roughly 33,000 sequences, “E-score (-0.5 to 0.5)” has its median near -0.0014; the highest 2% begin near 0.25. The sample as a whole holds a higher share of the highest values than the screen did.

molecular target: T1, Cad1 (UniProt P24813); test: PBM E-score (8-mer binding enrichment) (E-score (-0.5 to 0.5)); higher = stronger / more preferred TF binding; settings: protein concentration: 100 nM; construct: GST-full length
T1 sequence: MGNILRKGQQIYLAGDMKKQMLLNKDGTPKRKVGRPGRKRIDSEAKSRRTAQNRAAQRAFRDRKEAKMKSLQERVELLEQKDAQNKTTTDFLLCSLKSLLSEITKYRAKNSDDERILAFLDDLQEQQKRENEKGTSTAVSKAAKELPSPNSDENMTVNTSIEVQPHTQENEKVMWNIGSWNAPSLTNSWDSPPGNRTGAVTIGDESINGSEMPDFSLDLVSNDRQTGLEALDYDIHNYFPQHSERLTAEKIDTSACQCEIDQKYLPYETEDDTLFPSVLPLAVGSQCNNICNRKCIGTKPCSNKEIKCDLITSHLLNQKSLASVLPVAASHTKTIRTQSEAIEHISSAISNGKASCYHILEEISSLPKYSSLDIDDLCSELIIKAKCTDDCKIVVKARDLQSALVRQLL
Description: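 Universal 'all 10-mer' protein binding microarrays (Agilent AMADID 015681) probed with GST-tagged S. cerevisiae TFs (full-length or DBD) made by in vitro transcription/translation (PURExpress), about 100-200 nM. Bound TF was detected with fluorescent anti-GST. Each ungapped 8-mer (which stands for itself and its reverse complement) is scored by the PBM enrichment score (E-score), a modified Wilcoxon-Mann-Whitney statistic from -0.5 to +0.5, computed with the Universal PBM Analysis Suite. Scale: above 0.35 generally sequence-specific binding.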

Row | Sequence | PBM E-score
1 | GTCGCGAC | 0.391
2 | GGTTAGAA | -0.111
3 | GCAATACC | -0.0457
4 | AATTTGTC | 0.31
5 | AGCGAACA | 0.195
6 | CTATATAA | 0.0617
7 | ATGACAAG | 0.127
8 | ATATCAAA | 0.0329
9 | CCAAATGC | -0.0453
10 | ATAAGATC | 0.0938
11 | ATGCGCAG | -0.0137
12 | CTATTACA | 0.123
13 | ACGTTAAC | 0.102
14 | ACGTCCGA | -0.0154
15 | TATTAACA | 0.25
16 | CCAGACAA | 0.0234
17 | GTTAGCAA | 0.0595
18 | CATGTGCG | 0.173
19 | CATTAATG | 0.198
20 | CTATATTA | 0.241
21 | ATTTGATC | -0.0183
22 | TCGGGGAA | 0.0236
23 | CATAATTC | 0.0611
24 | TTAGTAAA | 0.339
25 | GGCAGTCA | -0.00415

Row | Sequence | PBM E-score
26 | GTTAGTGA | -0.0153
27 | AGTTAGTA | 0.0725
28 | GCCCACAA | -0.153
29 | ATTAATGG | 0.239
30 | CTGTCAGC | 0.118
31 | ACTTACGA | 0.184
32 | ACATTATC | 0.274
33 | ATCGCATA | 0.0254
34 | TACGGATA | 0.116
35 | TATTTCAA | 0.309
36 | ACGCCCAT | -0.0524
37 | CGCGTTAC | 0.139
38 | ATAAGAAC | 0.205
39 | TATAGTAA | 0.294
40 | AATTTATG | 0.229
41 | ACGCACTG | -0.0467
42 | GAGCTTGC | -0.048
43 | AAGGCCAT | 0.0298
44 | GCAAATCA | 0.101
45 | TAGAACTA | 0.0157
46 | CTCCGCAG | 0.00742
47 | ACTTATTA | 0.192
48 | CAGTATCA | 0.0166
49 | CTACCTAA | 0.0375
50 | AGAAATTA | 0.296

Row | Sequence | PBM E-score
51 | ACATAATG | 0.172
52 | AACCAGTT | 0.27
53 | CAGCAATA | 0.188
54 | GCGCAGAA | 0.262
55 | ACAAGAAC | 0.251
56 | ATAAATTA | 0.364
57 | AATTAATT | 0.285
58 | TGCGTGAA | 0.0712
59 | CATTAACA | 0.16
60 | CCTTATCG | 0.0678
61 | CACAAGTA | -0.0393
62 | GCATTTAA | 0.0157
63 | GTCGGTAA | -0.116
64 | ACATGGCC | 0.141
65 | ATGAGTAA | 0.286
66 | ACATTTAA | 0.253
67 | GGCTGATA | -0.0873
68 | AGAGTGCT | 0.0363
69 | ATTACACA | 0.284
70 | GGTAAACA | 0.124
71 | TAACTTAA | 0.259
72 | AATCTCAT | 0.0796
73 | ACATATAC | 0.0911
74 | AACAATAT | 0.338
75 | ACTGTAAT | 0.111

Row | Sequence | PBM E-score
76 | CTGAAGAA | -0.18
77 | ACACAGAT | 0.0606
78 | CCGGAGAC | 0.036
79 | CGGAAACG | -0.0175
80 | ATGATATC | 0.0971
81 | CTAATCTA | 0.0215
82 | GCGCGTAA | 0.293
83 | AGTAATTG | 0.0751
84 | ATATTAAG | 0.115
85 | AGCGTAAA | 0.0495
86 | GCTTACCC | 0.034
87 | AATAAAGA | 0.195
88 | TCCGCTCA | -0.195
89 | ACGCATGG | -0.215
90 | TTAATTAA | 0.0562
91 | ATATATAT | 0.295
92 | CCATTCTC | -0.114
93 | CAACTCGA | 0.175
94 | ACGGATCA | 0.215
95 | CCATAGTC | -0.0534
96 | ACTCGCGC | 0.0881
97 | AGGTACAT | -0.172
98 | CGCCCAGC | 0.0197
99 | ACTGTCGA | 0.0753
100 | ACACCAAC | -0.0461

Row | Sequence | PBM E-score
101 | GGAACTAC | -0.0515
102 | AAATTCAC | 0.0164
103 | AACTTGGG | -0.0849
104 | ACACGAAA | 0.257
105 | AATTTCTG | 0.0718
106 | TCTTAGCA | -0.0984
107 | ATACATAT | 0.286
108 | AATGTAAG | 0.264
109 | TGTGTTAA | 0.19
110 | ATTTCTCA | 0.0134
111 | ATTAATTC | 0.304
112 | TAATTTGA | 0.106
113 | GAGTGGGC | -0.294
114 | GCGGGCCC | -0.157
115 | ATCGTAGC | 0.0921
116 | GTTCGGAA | 0.174
117 | ACACCTGC | 0.0761
118 | CATATTGC | -0.116
119 | ATCGCCCG | -0.0312
120 | GCTTACGA | 0.258
121 | CGCGGATA | 0.258
122 | TATTAGAA | 0.24
123 | CTTATTCA | 0.17
124 | GCATTAAA | 0.103
125 | CCAAAGGG | -0.0732

Row | Sequence | PBM E-score
126 | GAGCATCC | -0.169
127 | AACCTCAC | -0.112
128 | CAGCGGGC | 0.00044
129 | CCAACTAG | 0.0684
130 | GCATAAGA | 0.108
131 | GTCTAAGA | 0.151
132 | ACGAAAGT | 0.0253
133 | GGTGCTGA | -0.0741
134 | TCTTACCA | -0.131
135 | AATATTCG | 0.273
136 | TGCAGAAA | 0.114
137 | CCAGTAAA | -0.0575
138 | CCCGGACA | 0.039
139 | CCCTTGGA | 0.00683
140 | GATTAGTA | 0.31
141 | CGCGCTTC | 0.0321
142 | AGGGGTCA | -0.304
143 | CATATTAC | 0.225
144 | GTGTGACA | 0.0138
145 | AGAGTGTC | 0.198
146 | TGAAAACA | 0.131
147 | CAAAAGCG | 0.0683
148 | CGAACCGC | -0.0247
149 | AATCGATT | 0.198
150 | GGCTGACC | -0.121

Row | Sequence | PBM E-score
151 | TACTTGAA | 0.0482
152 | GAATATTC | 0.338
153 | ATTGTTAA | 0.0122
154 | CACAGGAC | -0.0449
155 | CCTAGCAA | -0.0559
156 | CTTAATTA | 0.152
157 | AAGCCTCG | -0.00547
158 | GGTCGCGA | 0.273
159 | TCTGACAA | 0.25
160 | CGACCTAC | -0.126
161 | GCGCTTAC | 0.299
162 | AATATAGG | 0.123
163 | ACAAATAA | 0.206
164 | CCGAAGCG | -0.22
165 | TGCTGACA | 0.334
166 | CACCGACA | -0.0582
167 | ACAAATAT | 0.262
168 | CGTTATAA | 0.163
169 | CCGAAGAG | -0.0285
170 | ATTTTATG | 0.255
171 | TGGGAACA | -0.0827
172 | ACCGCGGA | 0.207
